TEAD-YAP block: TEAD-YAP interaction inhibition. 640,000 tested, 1.4% active. inhibition, % at 9.12 µM. HEK-TIYL cells, TEAD-Gal4/YAP UAS-luciferase luminescence; in the data active = inhibition above about 32%;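 also: 0% = median of test compound wells and 100% = reference inhibitor wells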
MITF primary: human MITF inhibition, primary screen; 650,000 tested, 0.91% active; O75030; inhibition, % at 2.6 µM; AlphaScreen MITF homodimerization, bead proximity signal; in the data active = inhibition above about 50%;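 also: 0% = vehicle wells with protein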
Target sequence (O75030 whole entry, looked up): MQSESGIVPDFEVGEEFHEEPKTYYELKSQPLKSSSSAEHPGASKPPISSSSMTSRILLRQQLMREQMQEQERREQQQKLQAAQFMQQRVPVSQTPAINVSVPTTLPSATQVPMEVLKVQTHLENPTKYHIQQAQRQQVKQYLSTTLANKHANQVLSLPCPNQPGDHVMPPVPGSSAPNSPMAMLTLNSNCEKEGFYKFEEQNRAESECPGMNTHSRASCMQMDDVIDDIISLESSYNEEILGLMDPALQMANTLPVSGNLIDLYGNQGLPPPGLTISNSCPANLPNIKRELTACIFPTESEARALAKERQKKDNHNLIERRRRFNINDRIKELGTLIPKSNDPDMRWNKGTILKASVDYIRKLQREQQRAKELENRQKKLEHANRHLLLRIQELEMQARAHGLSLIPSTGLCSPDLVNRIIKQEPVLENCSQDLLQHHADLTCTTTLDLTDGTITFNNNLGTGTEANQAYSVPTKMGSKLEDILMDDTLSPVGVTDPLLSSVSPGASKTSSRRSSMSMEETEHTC
GPR151 activ: human GPR151 activation; Q8TDV0; PathHunter beta-arrestin GPR151 cells, luminescence; activation, % at 11.2 µM; 650,000 tested, 1% active; in the data active = activation above about 4.9%;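 also: 0% = median of compound wells and 100% = cells with positive control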
FBW7 activator: human FBW7 E3 ligase activation, primary screen; Q969H0; AlphaScreen FBW7–phospho-cyclin E peptide binding, activator screen; normalized activity (activation), % at 26.1 µM; 650,000 tested, 0.13% active; in the data active = normalized activity above about 1.9%;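 also: purified mutant Fbw7 with reduced substrate affinity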
MITF inh conf: human MITF inhibition, confirmation | shares compounds with MITF primary | AlphaScreen MITF homodimerization, biotin/His-MITF beads | inhibition, % at 2.6 µM | 4,700 tested, 16% active | AID 1259372;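 active = inhibition above a cutoff derived from the DMSO control wells, cut at about 28% in these data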;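 also: 0% = MITF dimer wells with DMSO only; inhibitors lower the bead chemiluminescence by keeping MITF from dimerizing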
AS interf ctr: counter-screen: compounds optically interfering with AlphaScreen. shares compounds with MITF primary. LysRS AlphaScreen counterscreen, signal interference, triplicate. inhibition, % at 2.6 µM. 4,700 tested, 7.6% active;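 active = inhibition above a cutoff derived from the DMSO control wells, cut at about 30% in these data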
* marks the source's active call; other numbers are inactive results; / = not tested or not shown. Sampled rows, rich in hits. Any-hit rate of the full collection: about 3.5%.

SMILES	TEAD-YAP block	MITF primary	GPR151 activ	FBW7 activator	others
CN1C(=O)NC(=O)/C(=C/c2cccs2)C1=O	-3	11	3	0
OCCN1CCN(Cc2cccc(Br)c2)CC1	7	91*	0	0	MITF inh conf=0;AS interf ctr=1
CCOC(=O)C1C2NC(=S)N(c3cccc(Cl)c3)C1(C)Oc1ccc(OC)cc12 (stereo not given)	-10	20	1	-1
N#CCCn1cc(C(=O)NCc2ccccc2)c(-c2ccc([N+](=O)[O-])cc2)n1	-14	-3	0	0
CCN(CC)c1ccc(CNCCc2c(C)[nH]c3ccccc23)cc1	9	75*	0	0
COc1ccc(OC)c(N2C(=O)/C(=C\c3ccco3)C(=O)NC2=S)c1	-7	79*	4	0
CCOC(=O)C1C2NC(=S)N(c3ccc(F)cc3)C1(C)Oc1c(Br)cc(Br)cc12 (stereo not given)	-1	1	-1	0
COc1ccc(CN2CCN(Cc3cccc(C)c3)CC2)cc1Br	0	70*	-1	0	MITF inh conf=21;AS interf ctr=8
COc1cc([N+](=O)[O-])cc(/C=C2/C(=O)NC(=O)N(C)C2=O)c1O	-10	2	5	-1
CC(Cc1cncs1)NC1CCN(c2ccc(NC(=O)C3CCCC3)cc2)CC1 (stereo not given)	9	-11	-1	0
CN1CCN(Cc2ccc3c(c2)OCO3)CC1	3	35	-1	0
C[C@H]1CCC/C=C/C2C[C@H](O)C[C@H]2[C@H](O)/C=C/C(=O)O1 (stereo not given in full)	/	3	2	2.1*
CCN1CCN(Cc2ccc(OC)c(Br)c2)CC1	-9	-7	0	0
CCOC(=O)c1nc2ccccc2c(=O)n1-c1ccc(C(F)(F)F)cc1	-4	7	-1	0
CCOC(=O)C1C2NC(=S)N(c3ccc(Cl)cc3)C1(C)Oc1ccc(OC)cc12 (stereo not given)	50*	19	-1	0
COC(=O)C1=C(N)Oc2cc(C)n(C)c(=O)c2C12C(=O)N(Cc1ccc(Cl)cc1)c1ccccc12 (stereo not given)	6	5	0	0
COc1ccc(CN2CCN(CCO)CC2)cc1OC	-1	14	0	0
Cc1ccccc1CN1CCN(Cc2cccc(F)c2)CC1	-1	80*	0	0	MITF inh conf=10;AS interf ctr=15
CC1(c2ccc3ccccc3c2)NC(=O)N(CC(=O)Nc2ccc(C#N)c(Cl)c2)C1=O (stereo not given)	1	9	0	0
c1cc2c(cc1-c1ccc3c(c1)OCO3)COC1(CCNCC1)O2	9	-10	-1	1
Fc1ccccc1CN1CCN(Cc2ccc(Cl)cc2)CC1	2	50	1	0
COC(=O)C1=C(C(=O)OC)C2c3ccccc3C=CN2C(C(=O)OC)=C1C(=O)OC (stereo not given)	3	51*	1	1	MITF inh conf=51*;AS interf ctr=14
CC[C@@]1(O)C[C@H](O[C@H]2C[C@H](N(C)C)[C@H](O)[C@H](C)O2)c2c(cc3c(c2O)C(=O)c2c(O)ccc(O)c2C3=O)[C@H]1C(=O)OC	-9	17	1	0
CN1CCN(Cc2ccccc2O)CC1	18	1	2	0
COc1ccc(-n2c(/C=C/c3ccccc3)nc3ccccc3c2=O)cc1	7	-3	1	0
SMILES	TEAD-YAP block	MITF primary	GPR151 activ	FBW7 activator	others
CN1CC=C(c2noc(CCC(=O)Nc3ccc(F)cc3Cl)n2)CC1	-5	31	-1	2
CC(C)C/C(=N/O)c1c[nH]c2ccccc12	-4	-4	2	0
COc1ccc(CC2C(=O)N(C)C(=O)N(C)C2=O)cc1	3	1	0	0
Fc1cccc(CN2CCN(Cc3ccccc3Cl)CC2)c1	-9	78*	-1	0	MITF inh conf=-8;AS interf ctr=-4
COc1ccccc1N1C(=O)NC(=O)/C(=C\C=C\c2ccccc2)C1=O	3	0	1	0
COc1ccc(N2CCN(Cc3ccc(N(C)C)cc3)CC2)cc1	2	71*	-1	-1
Cc1ccccc1CN1CCN(Cc2ccc3c(c2)OCO3)CC1	12	58*	0	0	MITF inh conf=2;AS interf ctr=4
CCCOc1ccc(/C=C(/C)[N+](=O)[O-])cc1OC	37*	-14	-1	0
CCP(=O)(CC)Nc1cccc(C(F)(F)F)c1	8	8	1	0
CC(C)=CCCC1(C)C=Cc2c(O)c3c(c(CC=C(C)C)c2O1)OC12C(=CC4CC1C(C)(C)OC2(C/C=C(\C)C(N)=O)C4=O)C3=O (stereo not given)	38*	17	5	0
CCOC(=O)C1C2NC(=S)N(CC)C1(C)Oc1c(Br)cc(Br)cc12 (stereo not given)	3	19	-1	0
CCn1nc(-c2cccnc2)nc2c(=O)n(C)c(=O)nc1-2	76*	-7	-5	0
CCc1ccc(CN2CCN(Cc3ccccc3F)CC2)cc1	-5	71*	0	0	MITF inh conf=-3;AS interf ctr=0
COc1cc(OC)c(OC)cc1CN1CCN(C(C)C)CC1	7	68*	-2	0	MITF inh conf=4;AS interf ctr=3
CCOC(=O)C1(c2ccccc2)CCN(CC(=O)Nc2ccc(C(C)=O)cc2)CC1	-17	19	-2	0
COc1ccc(C[C@H]2NC[C@H](O)[C@H]2OC(C)=O)cc1	103*	-4	4	0
COc1cc(/C=C2\Oc3cc(OC(=O)N(C)C)cc(C)c3C2=O)cc(OC)c1OC	1	14	-1	0
COc1ccc(CN2CCN(CCO)CC2)cc1Br	-2	77*	-1	0	MITF inh conf=5;AS interf ctr=-2
COc1ccc(CN2CCN(Cc3ccc(Cl)cc3)CC2)cc1Br	12	80*	-1	0	MITF inh conf=6;AS interf ctr=7
COc1ccccc1/C=N/N=C(\N)N[N+](=O)[O-]	-5	3	0	0
Cc1cc(N(C)C)cc(C)[n+]1OC(=O)N(c1ccccc1)c1ccccc1	64*	-2	0	0
O=C(/C=C/c1ccccc1)N1CC2CC(C1)c1cccc(=O)n1C2 (stereo not given)	1	4	0	0
CCCCC(=O)Nc1ccc(S(=O)(=O)N2CC3CC(C2)c2cccc(=O)n2C3)cc1 (stereo not given)	-3	17	3	0
COc1ccc(-n2cnc3cc(C(=O)N4CCC5(CC4)OCCO5)ccc32)cc1	48*	2	0	0
COc1cc(C)c(CN2CCN(CCO)CC2)cc1C	2	51*	1	0	MITF inh conf=2;AS interf ctr=5
Cc1cc(/C=C2\C(=O)NC(=O)N(Cc3ccco3)C2=O)c(C)n1-c1ccc(O)cc1	11	58*	2	0
CCOc1ccc(C=C2C(=O)NC(=S)NC2=O)cc1OCC	4	5	-1	0
